From the emibetuzumab library of Makowski et al. (2022) come the findings set out here.

Some of the results follow. No count for the full screen is at hand.

To fix the notation:
B1: VH:VL chains; a variant is named by its letters at X, in order (parent)
chain 1: QVQLVQSGAEVKKPGASVKVSCKASGYTFTDYXMHWVRQAPGQGLEWMGXVNPNXXXTTYNQKFEGRVTMTTDTSTSTAYMELRSLRSDDTAVYYCARXNXLDXWGQGTTVTVSS
chain 2: DIQMTQSPSSLSASVGDRVTITCSVSSSVSSIYLHWYQQKPGKAPKLLIYSTSNLASGVPSRFSGSGSGTDFTLTISSLQPEDFATYYCQVYSGYPLTFGGGTKVEIK

The variants in the assay derive from B1. The experiment in a line: yeast display scFab, FACS + sequencing. Conditions: with MET. The method in brief:
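Two magnetic rounds on Protein A beads coated with HGFR-Fc, followed by FACS, were used to enrich a yeast surface scFab library mutated in the heavy-chain CDRs. FACS gated the top 50% antigen-positive cells after 3 h labelling at room temperature with 1 nM HGFR-Fc and anti-Myc in PBSB plus 1% milk. Binding to the antigen was scored positive when a sequence occurred in both antigen-positive samples from deep sequencing and negative when it occurred only in the input.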
For DGEGGDWD, the antigen binding call is reported as “no binding”.
With VGRTSFGF, the antigen binding call is listed as “no binding”.
Turning to YKAGGFWF, the antigen binding call is “no binding”.
Consider YKGKGSLF, for which the antigen binding call is recorded as “binds”.
In the case of YKAGGSLF, the antigen binding call is given as “binds”.
In the case of VKGRADWF it was “no binding”; in that of VTGEDDVV, “no binding”; in that of VKGRADAV, “no binding”.
SAGRGDGS: the antigen binding call is given as “no binding”.
On to SRGRGSSS, for which the antigen binding call is “binds”.
Consider SGTADSSS, for which the antigen binding call was “no binding”.
Regarding AATTDSSS, the antigen binding call was “no binding”.
On to SRGRGVLV, for which the antigen binding call is “no binding”.
The result for ARGRGSSS reads “binds”; that for SRGRGSLS, “binds”; that for SEGRGDGA, “no binding”.
For the variant AKTKSDGV, the antigen binding call is on record as “no binding”.
For the variant ATGGDSGD, the antigen binding call is reported as “no binding”.
VKGRGVGA: the antigen binding call is recorded as “binds”.
Turning to AKGRGDGA, the antigen binding call is “no binding”.
Regarding YKGRGVGA, the antigen binding call is “binds”.
Regarding YAGRGDGA, the antigen binding call is “no binding”.
On to VEGRGDGA, for which the antigen binding call is “no binding”.
For the variant VTGGDDGY, the antigen binding call was “no binding”.
In the case of VTGGGDGS, the antigen binding call is reported as “no binding”.
Consider VEARGDGA, for which the antigen binding call is recorded as “no binding”.
In the case of VAGTGDGY it was “no binding”; in that of VRGGDDGV, “no binding”; in that of VRARGDGY, “binds”.
With VRGGSDGY, the antigen binding call was “binds”.
For VRGGGDGY, the antigen binding call is recorded as “binds”.
Regarding ARERGDGY, the antigen binding call is “no binding”.
For DAERTDGV, the antigen binding call is on record as “no binding”.
Consider AEAGADVV, for which the antigen binding call is listed as “no binding”.
In the case of YRREGSLA, the antigen binding call is given as “binds”.
For VRRRGALA, the antigen binding call is on record as “binds”.
VTEGGALA: the antigen binding call was “no binding”.
In the case of YRRRGSLA it was “binds”; in that of YTREGAVA, “no binding”; in that of VAEKGALA, “no binding”.
YAREGSGA: the antigen binding call is “no binding”.
On to YRRRGALA, for which the antigen binding call is reported as “binds”.
Turning to VKGRADSV, the antigen binding call is recorded as “no binding”.
For YRRGGALA, the antigen binding call is listed as “binds”.
For YREETSGA, the antigen binding call is “no binding”.
As for YRRRSSLA, the antigen binding call was “binds”.
On to FRAGGAGA, for which the antigen binding call is “binds”.
For the variant FRAGGSGA, the antigen binding call is listed as “binds”.
FKAGGSGA: the antigen binding call is “no binding”.
In the case of ARARGSGA, the antigen binding call was “no binding”.
In the case of FEAGDSGA, the antigen binding call is on record as “no binding”.
Consider FAARDSGA, for which the antigen binding call was “no binding”.
For the variant FRARGSGA, the antigen binding call is recorded as “binds”.
The result for FRARGAGA reads “binds”.
Consider DKGEGDLA, for which the antigen binding call was “no binding”.
The result for VEEEGSGA reads “no binding”; that for YKREGSAV, “no binding”; that for YRRGGSAV, “binds”.
In the case of YRRGSSAV, the antigen binding call is “binds”.
As to DRRGSDAV, the antigen binding call is reported as “no binding”.
As to YRREGSAV, the antigen binding call was “binds”.
In the case of YRREGSVV it was “binds”; in that of VATRAVGA, “no binding”; in that of VKGRSDAS, “no binding”.
In the case of DTGGGDAA, the antigen binding call is listed as “no binding”.
Consider FTREASAV, for which the antigen binding call is “no binding”.
As to VTTKSSAV, the antigen binding call is listed as “no binding”.
Consider VRRGSDGV, for which the antigen binding call was “no binding”.
As to FRRGSSAV, the antigen binding call was “binds”.
For VRRGSSAV, the antigen binding call is recorded as “binds”.
Consider VRTEDDWY, for which the antigen binding call is “no binding”.
SEEEGDVA: the antigen binding call was “no binding”.
Take YTTGGDVA: the antigen binding call is reported as “no binding”.
In the case of VTAGDDGS it was “no binding”.
Regarding DTTGSDVF, the antigen binding call is reported as “no binding”.
On to YRTRSSAV, for which the antigen binding call was “binds”.
In the case of YRTRSAAV it was “binds”.
With YRRRGSSF, the antigen binding call is listed as “binds”.
As for YRRRGASF, the antigen binding call was “binds”.
Take STGGNDAD: the antigen binding call is “no binding”.
In the case of YKAGGFGA it was “no binding”; in that of YKGKGSLA, “binds”.
Turning to YKGEGDLA, the antigen binding call is reported as “no binding”.
For the variant YKAGGALA, the antigen binding call was “binds”.
YKGKGALA: the antigen binding call is listed as “binds”.
Consider YKGKGFGA, for which the antigen binding call is recorded as “no binding”.
The result for FAAETDVF reads “no binding”.
For the variant AARADDWD, the antigen binding call is “no binding”.
In the case of DTGEDDVY it was “no binding”; in that of SAGEGSLV, “no binding”.
The result for DRAETDVY reads “no binding”; that for SAAGGASD chain 1 L45S, “no binding”.
Regarding YTTKSDGV, the antigen binding call was “no binding”.
The result for VTGTGDGA reads “no binding”.
In the case of STGGDDGA, the antigen binding call is on record as “no binding”.
Take YRRGGALD: the antigen binding call is “binds”.
In the case of YARGGDLD it was “no binding”; in that of DARGGSLD, “no binding”.
The result for FRRGGSLD reads “binds”.
In the case of FARAAALD it was “no binding”.
With FREGGALD, the antigen binding call is listed as “binds”.
On to FRRGGALD, for which the antigen binding call is recorded as “binds”.
For the variant VEKEGDGA, the antigen binding call is on record as “no binding”.
Consider AKAGSYGV, for which the antigen binding call is recorded as “no binding”.
In the case of ATGRASLD, the antigen binding call was “no binding”.
In the case of FRGGGDWD, the antigen binding call was “no binding”.
In the case of ARRGSSLD it was “binds”; in that of FRAEGSLD, “binds”.
As for FRKGGSLD, the antigen binding call is given as “binds”.
For FRGGGSLD, the antigen binding call is given as “binds”.
Turning to YTEGDDWY, the antigen binding call was “no binding”.
Consider SEARSDGF, for which the antigen binding call is on record as “no binding”.
For DAKENDVA, the antigen binding call was “no binding”.
In the case of YTGGDDVD it was “no binding”.
Consider FRKGTALD, for which the antigen binding call is on record as “binds”.
The result for FKGKGSGA reads “no binding”; that for FKGKGFGA, “no binding”.
The result for FRGKGAGA reads “binds”.
As for FRGKGSGA, the antigen binding call is “binds”.
As to FRGKGSLA, the antigen binding call is “binds”.
In the case of FREKGDLA, the antigen binding call is on record as “binds”.
For the variant FRTKSDLA, the antigen binding call is listed as “no binding”.
On to VKEKGDLA, for which the antigen binding call is on record as “no binding”.
DAKKNASF: the antigen binding call is on record as “no binding”.
Take VTREGAVA: the antigen binding call is recorded as “no binding”.
Consider YTEGDDGA, for which the antigen binding call was “no binding”.
FRGKSAAA: the antigen binding call is “binds”.
In the case of FRGKGAAA it was “binds”.
Take VTGRAAWV: the antigen binding call was “no binding”.
In the case of YRRRGFWY it was “no binding”; in that of YRRRGDVY, “binds”.
YRAGDDVY: the antigen binding call was “no binding”.
As for YTERGDVY, the antigen binding call is given as “no binding”.
For the variant YRRRGAVY, the antigen binding call is recorded as “binds”.
